Measurements reported in PubChem BioAssay (Tox21).
Results filed as inconclusive are left out. Entries that show only a call come without a potency. A number with no mark means an inactive call. Activity calls are given as the source filed them. The call rests on the fitted dose curve; in most records, active means well fitted cell-killing curve with a large enough effect in the repeat runs; inconclusive means weak or mixed curves, or effect the other way; inactive means flat fitted curve, though single readings scatter.

Assays:
[1] = cAMP Responsive Elements (CRE) small molecule antagonists, cell-based qHTS assay: qHTS cell viability counter screen (AID 2060913); conditions: CRE-bla HEK293T viability, CellTiter-Glo luminescence, 5 h; series mostly up to 92.4 µM; further: nearly all actives have a fitted effect of over 40% in size; further: potency means the concentration at half of the fitted maximal effect
In short: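 Viability of NKH477-stimulated (0.25 uM final) CRE-bla HEK293T cells is measured by CellTiter-Glo luminescence following 3 hrs compound exposure at 37 C.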

[2] = cAMP Responsive Elements (CRE) small molecule agonists, cell-based qHTS assay: qHTS cell viability counter screen (AID 2060914); conditions: CRE-bla HEK293T viability, CellTiter-Glo luminescence, 5 h; series mostly up to 92.4 µM; further: nearly all actives have a fitted effect of over 50% in size
In short: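 Luminescence read-out (CellTiter-Glo, 30 min RT) of ATP-based viability in CRE-bla HEK 293T cells, run in the same wells as the β-lactamase reporter assay after 3 h compound treatment at 37 °C.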

Row | Compound | Potency [1] | Potency [2] | viability change, negative = cytotoxic [1] | activity change, negative = cytotoxicity [2]
1 | C[C@H]1C[C@@H](O)CC(C)(C)C1 | inactive | inactive |  | 
2 | Nc1ccc(S(=O)(=O)Nc2cnc3ccccc3n2)cc1 | inactive | inactive |  | 
3 | COC(=O)CSc1cc(N=c2sc(=O)n3n2CCCC3)c(F)cc1Cl | inactive | inactive |  | 
4 | CCN1CCCC1=O | inactive | inactive |  | 
5 | Nc1cc([N+](=O)[O-])ccc1C(=O)O | inactive | inactive |  | 
6 | NNCCc1ccccc1 | inactive | inactive |  | 
7 | CCOC(=O)c1ccccc1C(=C1C=C(Br)C(=O)C(Br)=C1)c1cc(Br)c(O)c(Br)c1 | inactive | inactive |  | 
8 | NC(=O)N1c2ccccc2CC(=O)c2ccccc21 | inactive | inactive |  | 
9 | C[N+]1(C)[C@@H]2CC(OC(=O)[C@H](CO)c3ccccc3)C[C@H]1[C@@H]1O[C@@H]12 (some centres not stated) | inactive | inactive |  | 
10 | C/C(=N/NC(=O)c1ccncc1)C(=O)O | inactive | inactive |  | 
11 | Cc1ccc(C(N)=O)cc1N | inactive | inactive |  | 
12 | C#C[C@]1(O)CC[C@H]2[C@@H]3CCc4cc(OC5CCCC5)ccc4[C@H]3CC[C@@]21C | inactive | inactive |  | 
13 | C[C@H]1C[C@H](O)c2ccsc2S1(=O)=O | inactive | inactive |  | 
14 | CCCCCCOc1cc(C)c(O)c(C)c1C | 55.1 µM (active) | inactive |  | 
15 | CC(=O)NNC(C)=O | inactive | inactive |  | 
16 | OC[C@H]1O[C@H](O[C@]2(CCl)O[C@H](CCl)[C@@H](O)[C@@H]2O)[C@H](O)[C@@H](O)[C@H]1Cl | inactive | inactive |  | 
17 | Nc1nc(Cl)nc2c1ncn2[C@@H]1O[C@H](CO)[C@@H](O)[C@@H]1F | inactive | inactive |  | 
18 | O=C(O)CCc1nc(-c2ccccc2)c(-c2ccccc2)o1 | inactive | inactive |  | 
19 | ClC1=C(Cl)C1(Cl)Cl | inactive | inactive |  | 
20 | Cc1cc([N+](=O)[O-])ccc1N | inactive | inactive |  | 
21 | CCOC(=O)c1ccccc1OC | inactive | inactive |  | 
22 | COC(=O)c1cc(Cl)ccc1[N+](=O)[O-] | inactive | inactive |  | 
23 | O=C(O)CNC(=O)c1ccc([N+](=O)[O-])cc1 | inactive | inactive |  | 
24 | C=C(CC(=O)O)C(=O)O | inactive | inactive |  | 
25 | C=CC(C)(C)C | inactive | inactive |  | 
26 | CN(C)CCN(Cc1ccccc1)c1ccccn1 | inactive | inactive |  | 

Row | Compound | Potency [1] | Potency [2] | viability change, negative = cytotoxic [1] | activity change, negative = cytotoxicity [2]
27 | CNC(=O)C(c1ccccc1)c1ccccc1 | inactive | inactive |  | 
28 | CCCCC(CC)COC(=O)COc1ccc(Cl)cc1Cl (configuration not stated) | inactive | inactive |  | 
29 | CC(C)CCCCCCN | inactive | inactive |  | 
30 | N[C@H](C(=O)O)c1ccc(O)cc1 |  |  | 2.5% [at 18.9 µM] | -13.1% [at 18.9 µM]
31 | C=CCON/C(CCC)=C1\C(=O)CC(C)(C)C(C(=O)OC)=C1O | inactive | inactive |  | 
32 | CCOC(=O)C(C)(C)Oc1ccc(Cl)cc1 | inactive | inactive |  | 
33 | Cc1ccc(/C(=C\CN2CCCC2)c2ccccn2)cc1 | inactive | inactive |  | 
34 | CCCc1ccc(OCC(=O)N2CCN(C(=O)COc3ccc(CCC)cc3OC)CC2)c(OC)c1 | inactive | inactive |  | 
35 | CCc1cccc(C)c1 | inactive | inactive |  | 
36 | CC(=O)CC(=O)OC(C)(C)C | inactive | inactive |  | 
37 | CC(=O)CC(C)=O | inactive | inactive |  | 
38 | COc1cc(C=O)ccc1O | inactive | inactive |  | 
39 | CCOc1ccc(NC(=O)CC(C)=O)cc1 | inactive | inactive |  | 
40 | CCCCCCCCC(=O)OCC(C)OC(=O)CCCCCCCC (configuration not stated) | inactive | inactive |  | 
41 | O=C(O)[C@@H]1[C@H]2C[C@H]3c4[nH]c5ccccc5c4CCN3C[C@@H]2CC[C@@H]1O | inactive | inactive |  | 
42 | O=C(c1ccccc1)c1ccc(O)c(O)c1O | inactive | inactive |  | 
43 | CS(=O)(=O)OCCCCOS(C)(=O)=O | inactive | inactive |  | 
44 | C=Cc1ccccn1 | inactive | inactive |  | 
45 | N#Cc1ccccc1C#N | inactive | inactive |  | 
46 | Cc1cc(C)c(N)cc1C | inactive | inactive |  | 
47 | O=C(/C=C/c1ccccc1)OCCCc1ccccc1 | inactive | inactive |  | 
48 | CC(C)(c1ccc(Oc2ccc3c(c2)C(=O)OC3=O)cc1)c1ccc(Oc2ccc3c(c2)C(=O)OC3=O)cc1 | inactive | inactive |  | 
49 | CCCCCCCCCOC(=O)c1ccc(O)cc1 | 47.9 µM (active) | inactive |  | 
50 | CC(=O)CC(=O)Nc1ccc(S(=O)(=O)O)cc1 | inactive | inactive |  | 
51 | NC(=O)CC[C@@H]1NC(=O)[C@H](Cc2ccccc2)NC(=O)[C@H](Cc2ccc(O)cc2)NC(=O)CCSSC[C@@H](C(=O)N2CCC[C@H]2C(=O)N[C@@H](CCCN=C(N)N)C(=O)NCC(N)=O)NC(=O)[C@H](CC(N)=O)NC1=O | inactive | inactive |  | 
